Assay results reported in PubChem BioAssay (NCATS).
Where “and” joins values, the source holds several entries; their conditions need not be identical. Identical values can stand only once. Records with an inconclusive call do not appear. Calls of active or inactive are those of the source. Unless noted, calls come from the whole dose curve; as a rule, active = well fitted curve in the direction sought with a large enough effect; inconclusive = small, poorly fitted or top-dose-only effect, or another doubt; inactive = no such curve, though single readings can be large; an effect the other way counts as inactive or inconclusive.

Tests used:
[1] = qHTS Assay for Identifying Gametocytocidal Compounds (AID 743244); note: potency is the fitted concentration of half-maximal effect;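 for max response: % is set by controls: 0 for no effect and ±100 for the full control effect; actives lower the fluorescent signal which means gametocytes are killed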; conditions: P. falciparum 3D7 stage III-V gametocytes, alamarBlue, 72 h; max response: stronger effect = lower value
In short: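 P. falciparum 3D7 stage III–V gametocytes (20,000 cells/well) were exposed to compounds for 72 h at 37 °C, 5% CO2. AlamarBlue was then added for 24 h; decreased resorufin fluorescence (Ex 525/Em 598 nm) indicated loss of viability.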

[2] = qHTS profiling of the MIPE4 collection as inhibitors of Plasmodium falciparum (3D7) proliferation (AID 743344; call rule not given here;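 note: scaled between DMSO vehicle wells and 0.29 µM artemisinin as full inhibition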); conditions: P. falciparum 3D7 in erythrocytes, SYBR Green DNA fluorescence, 72 h; at 28.5 µM (top of the series) unless noted
In short: (§1)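 Erythrocytes infected with P. falciparum (0.3% parasitemia, 2.5% hematocrit) incubated with compounds 72 h at 37 C, 5% CO2. Lysis with saponin/Triton buffer containing SYBR Green I, overnight at room temperature in the dark; DNA fluorescence (485/535 nm) normalised to 0.29 uM artemisinin and DMSO.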

[3] = qHTS profiling of the MIPE4 collection as inhibitors of Plasmodium falciparum (DD2) proliferation (AID 743345; call rule not given here); conditions: P. falciparum Dd2 in erythrocytes, SYBR Green DNA, 72 h; at 28.5 µM (top of the series) unless noted
In short: as §1

[4] = qHTS profiling of the MIPE4 collection as inhibitors of Plasmodium falciparum (DD2) proliferation (Rep 2) (AID 743346; call rule not given here); conditions: P. falciparum Dd2 in erythrocytes, SYBR Green DNA, 72 h; at 28.5 µM (top of the series) unless noted
In short: as §1

[5] = qHTS profiling of the MIPE4 collection as inhibitors of Plasmodium falciparum (HB3) proliferation (AID 743347; call rule not given here;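 note: plate controls were DMSO vehicle wells for no effect and artemisinin wells for full effect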); conditions: P. falciparum HB3 in erythrocytes, SYBR Green DNA, 72 h; at 28.5 µM (top of the series) unless noted
In short: as §1

[6] = High-throughput drug toxicity screening in the BPDCN cell line Gen2.2 (AID 1224824; call rule not given here;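 note: cells exposed to compounds for 48 h before reading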); conditions: Gen2.2 BPDCN cells; at 45.8 µM (top of the series) unless noted
In short: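 Readout is ATP luminescence from Gen2.2 cells after two days of drug exposure in serum-containing medium at 37 °C. Values express percent activity, with vehicle defining full signal and 9.2 uM bortezomib defining zero.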

[7] = High-throughput drug toxicity screening in the BPDCN cell line Cal-1 (AID 1224825; call rule not given here); conditions: Cal-1 BPDCN cell viability, qHTS; at 45.8 µM (top of the series) unless noted
In short: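 Cal-1 cells, 500 per well in phenol-red-free RPMI with 10% FBS, exposed to compounds for 48 hours at 37C, 5% CO2. Viability read by CellTiter-Glo luminescence; percent activity normalized to DMSO (100%) and 9.2 uM bortezomib final (0%).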

[8] = qHTS assay for measurement of the activity of small molecule inhibitors on Zika virus induced Caspase-3 activity in human iPSC derived neural progenitor cells (hNPCs) (AID 1224857); note: % of control where 0% means no effect; nearly all actives have a fitted effect of over 65% in size
In short: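 hNPCs seeded 350 cells/well, cultured 16–20 h; compounds added 1 h before ZIKV (2 FFU/cell), 37 C 6 h. Caspase-Glo 3/7 luminescence after 30 min RT; % inhibition from induction scaled to uninfected (0%) and infected (100%) wells.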

[9] = qHTS assay for measurement of the activity of small molecule inhibitors on Zika virus induced Caspase-3 activity in human astrocytoma cells (AID 1224859);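 note: plate controls were ZIKV-infected untreated cells for no effect and uninfected cells for full effect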
In short: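 Luminescence read-out (Caspase-Glo 3/7, 30 min RT) of caspase activity in SNB-19 cells infected 6 h with ZIKV, 2 FFU/cell, after 1 h compound pretreatment; % inhibition from induction normalised to uninfected (0%) and infected (100%) wells.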

[10] = qHTS Screen of the MIPE 4.0 Collection Against Ewings Sarcoma (RDES) (AID 1259252); note: nearly all actives have a fitted effect of over 35% in size; note: potency is the fitted concentration of half-maximal effect
In short: (§2)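 Dose series incubated 48 h with cells in RPMI plus 5% FBS, glutamine and penicillin/streptomycin; cell viability then quantified via CellTiter-Glo.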

[11] = qHTS Screen of the MIPE 4.0 Collection Against Ewings Sarcoma (TC71) (AID 1259253); note: nearly all actives have a fitted effect of over 40% in size; note: potency is the fitted concentration of half-maximal effect
In short: as §2

[12] = qHTS Screen of the MIPE 4.0 Collection Against Ewings Sarcoma (EW8) (AID 1259255); note: nearly all actives have a fitted effect of over 35% in size; note: potency is the fitted concentration of half-maximal effect;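 for viability: 100% = DMSO-treated cells and 0% = medium-only wells without cells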
In short: as §2

[13] = qHTS Screen of the MIPE 4.0 Collection Against Ewings Sarcoma (TC32) (AID 1259256); note: nearly all actives have a fitted effect of over 45% in size; note: potency is the fitted concentration of half-maximal effect
In short: as §2

[14] = qHTS profiling for inhibitors of Plasmodium falciparum (3D7) proliferation (AID 743322);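 note: infected erythrocytes exposed to compound for 72 h before lysis; 100% = DMSO vehicle wells and 0% = 0.29 µM artemisinin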; conditions: P. falciparum 3D7 proliferation; at 28.7 µM (top of the series)
In short: as §1

[15] = qHTS profiling for inhibitors of Plasmodium falciparum (DD2) proliferation (AID 743323; call rule not given here); conditions: lower = more inhibition; at 28.7 µM (top of the series)
In short: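 Parasite proliferation measured via DNA-dye fluorescence, as uninfected erythrocytes lack DNA. Cultures at 0.3% parasitemia and 2.5% hematocrit incubated 72 h with compound; signal scaled between vehicle and 0.29 uM artemisinin wells.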

[16] = qHTS profiling for inhibitors of Plasmodium falciparum (HB3) proliferation (AID 743324); conditions: Plasmodium falciparum HB3 blood-stage proliferation; at 28.7 µM (top of the series);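 note: 100% = DMSO vehicle wells and 0% = artemisinin-treated control wells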
In short: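 P. falciparum HB3 grown in erythrocytes (0.3% parasitemia, 2.5% hematocrit final) with compound for 72 h at 37 C, 5% CO2. Parasite DNA detected by SYBR Green after saponin/triton lysis overnight; normalized to 0.29 uM artemisinin and DMSO.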

[17] = target: Hexokinase-4 (Homo sapiens) + Glucokinase regulatory protein (Homo sapiens) (UniProt P35557+Q14397); assay: qHTS assay for inhibitors of recombinant human GCK-GKRP interaction: HTRF assay (AID 743207);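 note: 0% = DMSO with GCK present and -100% = DMSO wells lacking GCK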
Hexokinase-4 (Homo sapiens) + Glucokinase regulatory protein (Homo sapiens), sequence (P35557 whole entry, looked up): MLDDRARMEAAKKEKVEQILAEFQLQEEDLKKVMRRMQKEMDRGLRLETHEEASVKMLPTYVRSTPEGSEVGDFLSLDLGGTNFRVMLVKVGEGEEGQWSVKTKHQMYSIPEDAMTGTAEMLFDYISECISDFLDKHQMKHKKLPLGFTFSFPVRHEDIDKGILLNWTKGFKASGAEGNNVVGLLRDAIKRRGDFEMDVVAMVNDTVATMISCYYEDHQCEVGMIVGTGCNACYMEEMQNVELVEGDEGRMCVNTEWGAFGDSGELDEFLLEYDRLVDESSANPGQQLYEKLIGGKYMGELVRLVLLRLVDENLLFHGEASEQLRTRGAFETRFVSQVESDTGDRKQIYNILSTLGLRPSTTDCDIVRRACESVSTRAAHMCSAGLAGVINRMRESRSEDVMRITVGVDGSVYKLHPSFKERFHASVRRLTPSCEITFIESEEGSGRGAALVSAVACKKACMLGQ
Hexokinase-4 (Homo sapiens) + Glucokinase regulatory protein (Homo sapiens), sequence (Q14397 whole entry, looked up): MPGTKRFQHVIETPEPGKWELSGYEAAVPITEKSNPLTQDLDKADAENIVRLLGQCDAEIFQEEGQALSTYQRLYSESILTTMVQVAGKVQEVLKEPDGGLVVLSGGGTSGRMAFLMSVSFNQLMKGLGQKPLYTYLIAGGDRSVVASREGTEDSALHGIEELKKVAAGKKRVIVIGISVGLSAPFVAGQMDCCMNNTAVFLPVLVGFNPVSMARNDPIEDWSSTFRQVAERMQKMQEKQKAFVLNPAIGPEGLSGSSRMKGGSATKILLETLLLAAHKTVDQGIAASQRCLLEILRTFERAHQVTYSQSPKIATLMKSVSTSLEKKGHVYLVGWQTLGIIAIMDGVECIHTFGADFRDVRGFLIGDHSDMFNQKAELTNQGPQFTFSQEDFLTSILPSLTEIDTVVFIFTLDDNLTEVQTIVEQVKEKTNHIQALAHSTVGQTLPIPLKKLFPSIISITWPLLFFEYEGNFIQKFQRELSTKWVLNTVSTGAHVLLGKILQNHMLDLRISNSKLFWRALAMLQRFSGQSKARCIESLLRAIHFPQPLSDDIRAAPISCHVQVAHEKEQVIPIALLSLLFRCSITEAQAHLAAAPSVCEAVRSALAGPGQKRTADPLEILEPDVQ
In short: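 Titration screening format: recombinant GST-GCK and FLAG-GKRP at 5 nM, S6P at 2 uM, labelled anti-tag antibodies, 60 min at RT, dual-wavelength HTRF readout.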

Compound	max response [1]	parasite growth, % of DMSO control [2]	parasite growth remaining, % of DMSO control (lower = more inhibition) [3]	parasite growth, % of control (lower = inhibition) [4]	growth, % of control [5]	cell viability, % of control (lower = more cytotoxic) [6]	viability (% of control) [7]	Potency [8]	Potency [9]	Potency [10]	Potency [11]	Potency [12]	Potency [13]	remaining parasite growth % (stronger effect = lower value) [14]	activity, percent of control [15]	remaining proliferation (% of control), lower = more inhibition [16]	Potency [1]	outcome [17]
CN(C)CCc1c[nH]c2ccc(C[C@H]3COC(=O)N3)cc12	-7.68% (inactive)	107%	92.5%	73.2%	91.4%	88.7%	99.9%	inactive	inactive	inactive	inactive	inactive	inactive	–	–	–	–	–
CNC(=O)c1cc(Oc2ccc(NC(=O)Nc3ccc(Cl)c(C(F)(F)F)c3)cc2)ccn1	-3.89% (inactive) and 12.7% (inactive) and 20% (inactive)	15.4%	14%	–	12.2%	2.89%	9.69%	inactive	inactive	1.18 µM (active)	2.35 µM (active)	18.7 µM (active)	–	31.5% and 9.84%	29.9% and 20%	3.29% and 1.23%	–	–
O[C@@H](CNC[C@H](O)[C@H]1CCc2cc(F)ccc2O1)[C@@H]1CCc2cc(F)ccc2O1	–	6.58%	8.23%	19.2%	8.28%	4.81%	2.75%	inactive	inactive	23.5 µM (active)	20.9 µM (active)	20.9 µM (active)	23.5 µM (active)	–	–	–	11.2 µM (active)	–
OCc1ccc(-c2nn(Cc3ccccc3)c3ccccc23)o1	-5.09% (inactive)	74.2%	85%	73.7%	21.8%	199%	104%	inactive	inactive	2.64 µM (active)	14.8 µM (active)	1.18 µM (active)	–	–	–	–	–	inactive
CC1=C(C(=O)O)N2C(=O)[C@@H](NC(=O)C(N)c3ccccc3)[C@H]2SC1 (some centres undefined)	7.37% (inactive)	101%	95.4%	151%	108%	114%	12.1%	inactive	inactive	inactive	inactive	inactive	inactive	–	–	–	–	inactive
CCCOc1ccc(C(=O)OCCN(CC)CC)cc1N	–	100%	88.7%	111%	63.6%	177%	105%	inactive	inactive	inactive	inactive	inactive	inactive	–	–	–	–	–
